Experimental data taken from PubChem BioAssay (NCI).
Compounds without any hit were thinned out: in the full panel of roughly 83,000, 20% have a hit.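 Plates (96-well) were seeded with cells, treated with compound at one concentration, and incubated for 48 hours before percent growth was determined.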 Activity calls are given as the source filed them. How the source made its calls: active means growth percent below 10; inactive means the rest.

What follows are compounds tested on MDA-MB-468 breast (assay: NCI-60 one-dose screen, 48 h (100 = growth as untreated, 0 = no growth, -100 = all killed)). Details: 10 µM unless noted.
With `O=C1c2ccccc2C(=O)c2c1ccc(C(=O)O)c2[N+](=O)[O-]` the growth was 119% (inactive).
In the case of `O=C(Nc1ccc(Cl)cc1)c1cc2ccccc2cc1OP(=O)(O)O`, the growth is reported as 71.3% (inactive).
For `O=C(Nc1ccc(Oc2cccc(Cl)c2)c(Cl)c1)c1cnccn1`, the growth was 0.426% (active).
`CCNc1nc2ccc(Nc3ccnc4cc(Cl)ccc34)cc2[nH]1` was tested, and the growth was 21.8% (inactive).
With `O=C(c1ccccc1)[C@@H](c1ccccc1)[C@]1(O)C(=O)Nc2ccccc21` the growth was 102% (inactive).
For `CCCCC(O)c1ccccc1` (stereo not given), the growth was 98.6% (inactive).
`O=C(CN1C(=O)CSC1=O)Nc1ccc(C(=O)/C=C/c2cc3ccccc3nc2Cl)cc1` was tested, and the growth was 48.7% (inactive).
In the case of `OCC(O)c1nc2ccc3[nH]ncc3c2c2c1CCCC2` (stereo not given), the growth is reported as -28.1% (active).
In the case of `COc1cc(/C=C/C(=O)c2cc(OC)c(OC)c(OC)c2)ccc1Oc1nc2c(c(=O)n(C)c(=O)n2C)n1C`, the growth is reported as -72% (active).
`CCCCCCCCO` was tested, and the growth was 98.9% (inactive).
With `COc1cc(/C=C/c2cc(/C=C/c3ccc(O)c(OC)c3)n(C(=O)Nc3ccc(F)cc3)n2)ccc1O` the growth was -14.6% (active).
`CCN1CCN(C(=O)[C@]23CCC(C)(C)C[C@H]2C2=CC[C@@H]4[C@@]5(C)Cc6c([nH]c7ccccc67)C(C)(C)[C@@H]5CC[C@@]4(C)[C@]2(C)CC3)CC1` was tested, and the growth was 84.7% (inactive).
In the case of `CC1=CC(=O)C2=C(C)CC(OC(=O)CCc3ccccc3)[C@@H]3[C@H](OC(=O)[C@@H]3C)[C@@H]12` (stereo not given in full), the growth is reported as 79.4% (inactive).
With `COc1ccc(C(=O)/C=C/c2ccc(Cl)cc2)cc1S(=O)(=O)Nc1c(N)nc(SC)[nH]c1=O` the growth was 47.3% (inactive).
For `CCC(c1ccc(OC)cc1)C(CC)c1ccc(O)c(CN2CCN(C)CC2)c1` (stereo not given), the growth was 30% (inactive).
With `CCN(CC)CCNC(=O)n1cc(-c2ccncc2)c(-c2cc(Cl)cc(OC)c2)n1` the growth was 80.5% (inactive).
For `O=C(CSC(=S)N1CCCCC1)Nc1ccccc1`, the growth was 103% (inactive).
`COc1cnc2c(c1)C(=O)c1c-2n(CCCn2ccnc2)c(=O)c2cc(OC)c(OC)cc12` was tested, and the growth was -25.7% (active).
In the case of `COc1ccc(C2CC(c3cccc(Nc4ccnc5cc(Cl)ccc45)c3)=NN2c2ccc(Cl)cc2)cc1` (stereo not given), the growth is reported as 64% (inactive).
For `Cc1[nH]c2ccc(F)cc2c1CCNC(=O)C1CCN(C(=O)c2ccccc2)CC1`, the growth was 87.7% [25 µM] (inactive).
For `Cn1cc2c(c1)-c1nc(Nc3ccccc3)ncc1CC2`, the growth was 47.6% (inactive).
For `COc1ccc(/C(C)=C(\c2ccc(Cl)cc2)c2ccc(OCCCN(C)C)cc2)cc1`, the growth was 82.7% (inactive).
With `CNC(=O)c1cc(Oc2ccc3nc(NC(=O)Nc4ccc(CN5CCOCC5)c(C(F)(F)F)c4)sc3c2)ccn1` the growth was -17.2% (active).
With `O=C(NNc1ccccc1)c1ncc[nH]1` the growth was 75.6% (inactive).
`CCCOC(=O)C1c2cc3c(cc2CC(C)C1C(=O)OCCC)OCO3` (stereo not given) was tested, and the growth was 102% (inactive).
With `Cn1c(N)c(N=O)c(=O)[nH]c1=O` the growth was 115% (inactive).
With `COc1ccccc1-n1c(-c2csc(NC(C)=O)n2)n[nH]c1=S` the growth was 100% (inactive).
In the case of `Cc1cc(Nc2ncc(Cl)c(Nc3ccccc3S(=O)(=O)C(C)C)n2)c(OC(C)C)cc1C1CCNCC1`, the growth is reported as -78.1% (active).
For `Cc1ccc(-c2csc3nc(C)c(CCCl)c(=O)n23)cc1`, the growth was 83.6% (inactive).
With `O=C(Nc1cccc(-c2ccc(Cl)c(C(F)(F)F)c2)c1)C1CCN(Cc2cccc3cccnc23)CC1` the growth was -5.03% (active).
In the case of `CCN1CCN(c2cc(C)nc(N(CCCNc3ccnc4cc(Cl)ccc34)Cc3ccc4c(c3)OCO4)n2)CC1`, the growth is reported as -55.5% (active).
With `Cc1cc2ncc(-c3cc4ccccc4c(N4CCN(C)CC4)n3)nc2cc1C` the growth was -76.6% (active).
For `C[n+]1c2ccccc2nc2ccc(NCCO)cc21`, the growth was 94% (inactive).
For `Cc1ccc(/C=C(\C#N)C(=O)Nc2ncc(Cc3cc(Cl)ccc3Cl)s2)o1`, the growth was 69.6% (inactive).
`CCCCCCCCCCCCCCCCSC(=NCC)NCC` was tested, and the growth was -37.3% (active).
In the case of `CC(C)(C)n1cc(-c2ccnc(NCCCNS(=O)(=O)c3cccc4ccccc34)c2)c(-c2cccc(F)c2)n1`, the growth is reported as 52.5% (inactive).
In the case of `COc1cc(C(=O)NNC(=O)c2ccc(NC(=O)CCl)cc2)cc(OC)c1OC`, the growth is reported as 70.3% (inactive).
In the case of `O=C(CSc1nnc(-c2cccs2)n1-c1ccccc1)Nc1ccccc1F`, the growth is reported as 67.1% (inactive).
`COc1cc(-c2nn(C(=O)NS(=O)(=O)c3ccccc3)cc2-c2ccncc2)ccc1Cl` was tested, and the growth was 68% (inactive).
For `O=C1C[C@H](Sc2nc(-c3ccc(F)cc3)cc(C(F)(F)F)n2)[C@H]2CO[C@@H]1O2`, the growth was 71.4% (inactive).
